# FBW7 activator = activators of human E3 ligase FBW7; AlphaScreen FBW7–phospho-cyclin E peptide binding, activator screen; normalized activity (activation), % at 26.1 µM; 0.13% of 650,000 active; AID 1259310; in the data active means normalized activity above about 1.9%;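 further: purified mutant Fbw7 with reduced substrate affinity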
# GPR151 activ = activates the human receptor GPR151; Q8TDV0; PathHunter beta-arrestin GPR151 cells, luminescence; activation, % at 11.2 µM; 1% of 650,000 active; AID 1508602; in the data active means activation above about 4.9%;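 further: 0% = median of compound wells and 100% = cells with positive control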
# Target sequence (Q8TDV0 whole entry, looked up): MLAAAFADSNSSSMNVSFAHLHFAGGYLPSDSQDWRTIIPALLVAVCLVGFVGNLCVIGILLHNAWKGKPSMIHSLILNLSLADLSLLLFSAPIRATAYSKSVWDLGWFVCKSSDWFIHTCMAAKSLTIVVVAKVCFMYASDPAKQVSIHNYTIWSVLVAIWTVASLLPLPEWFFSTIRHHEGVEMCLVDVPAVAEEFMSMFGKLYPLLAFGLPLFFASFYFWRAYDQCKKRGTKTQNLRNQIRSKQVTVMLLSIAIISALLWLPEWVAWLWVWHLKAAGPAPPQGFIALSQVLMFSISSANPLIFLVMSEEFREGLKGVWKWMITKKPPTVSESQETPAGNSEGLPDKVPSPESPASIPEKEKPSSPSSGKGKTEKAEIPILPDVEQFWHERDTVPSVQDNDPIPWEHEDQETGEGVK
# TEAD-YAP inh = TEAD-YAP interaction inhibition | 1.4% of 640,000 active | inhibition, % at 9.12 µM | AID 1259422 | HEK-TIYL cells, TEAD-Gal4/YAP UAS-luciferase luminescence; in the data active means inhibition above about 32%;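 further: 0% = median of test compound wells and 100% = reference inhibitor wells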
# MITF primary = blocks human microphthalmia-associated transcription factor; O75030; AlphaScreen MITF homodimerization, bead proximity signal; inhibition, % at 2.6 µM; 0.91% of 650,000 active; AID 1259374; in the data active means inhibition above about 50%;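 further: 0% = vehicle wells with protein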
# GPR151 conf act = confirmation of human GPR151 activators. 6,700 tested, under 10 active. shares compounds with GPR151 activ. activation, % at 11.2 µM. AID 1508609. GPR151 PathHunter beta-arrestin cells, luminescence, 90 min; % of EA-reagent control over plate median;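 active means mean percent activation across replicates above the confirmation screen cutoff of 4.91%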
# GPR119 counter = GPR119 activation, counter-screen for GPR151 activators. shares compounds with GPR151 activ. GPR119 PathHunter beta-arrestin cells, luminescence, 90 min; 0 = compound-well median, 100 = enzyme-acceptor control. activation, % at 11.2 µM. 0.3% of 6,700 active. AID 1508611;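 active means mean percent activation in the counterscreen above 29.09%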;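 further: counterscreen on off-target GPR119 to flag nonselective hits from the GPR151 activator screen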
# An asterisk follows results filed as active; / = no result shown; ! = not active in a repeat. A selection: hits, their analogues and other compounds. The true share with any hit is near 3.4%.
SMILES,FBW7 activator,GPR151 activ,TEAD-YAP inh,MITF primary,GPR151 conf act,GPR119 counter
O=C(CN1C(=O)c2ccccc2C1=O)NNC(=O)c1cc2c(s1)CCCC2,0,0,-8,-4,/,/
NC(=O)C1CCN(C(=O)c2ccc3nc(N4CCCCC4)sc3c2)CC1,0,12*,-48,4,2,8
CCOC(=O)c1cnc2c(OC)cccc2c1Nc1cccc(C(=O)O)c1,0,5.3*,-3,11,2,12
COc1ccc(C(=O)NC2CC2)cc1OC1CCN(C2CCC2)CC1,0,7.0*,-15,7,0,1
CN(c1ccccc1)S(=O)(=O)c1nnc(NC(=O)c2ccccc2F)s1,0,10*,6,9,1,0
CCN(CC)c1ccc(C(NC(=O)C(C)C)c2cc(Cl)c3cccnc3c2O)cc1 (stereo not given),0,-2,1,8,/,/
CC1CCC(Nc2nc3ccccc3c3nc(-c4cccnc4)nn23)CC1 (stereo not given),0,8.1*,-2,-1,1,10
COc1cccc(CN2CCc3ccccc3C2)c1,0,1,0,25,/,/
O=C(NCc1cccs1)Nc1ccccc1Cl,0,6.2*,-24,25,0,1
COC(=O)c1cc(OC)c(OC)cc1NC(=O)CCN1C(=O)c2ccccc2C1=O,0,5.9*,-1,-8,0,2
COc1cc(OC)cc(-c2nc(=S)[nH][nH]2)c1,0,6.8*,11,-6,1,10
NC(=O)NC1NC(=O)NC1=O (stereo not given),1,5.7*!,-8,8,0,11
COc1ccc(CCNc2cc(-c3c(C)nn(C)c3C)ncn2)cc1,0,1,10,9,/,/
O=C(c1cccs1)N1CCN(C2CCCC2)CC1,0,0,-9,45,/,/
CCc1nnc2n1N(C(C)=O)C(c1ccc(Cl)cc1)=C(C(C)=O)S2,0,0,19,2,/,/
CC(C)CCNC(=O)NC(=O)COC(=O)c1cc2ccccc2oc1=O,0,12*,-4,19,0,5
Cc1sc2nc(C3CC3)n(C3CCN(C(=O)c4ccccn4)CC3)c(=O)c2c1C,0,6.5*,-31,-13,1,3
COc1ccc(Br)cc1CN1CCN(C(=O)c2ccccc2)CC1,0,0,8,43,/,/
COc1cccc(OC)c1NC(=O)CC(Cc1ccc(Cl)cc1)C(=O)O (stereo not given),0,5.0*,-6,10,0,-5
Nc1ccc(S(=O)(=O)c2ccc(N)c([N+](=O)[O-])c2)cc1[N+](=O)[O-],0,1,-5,-5,/,/
CC(C)/C(=N\NC(N)=S)c1ccccc1,0,6.5*,6,10,0,4
Cc1cc2nnc(SCC(=O)Nc3sc4c(c3C#N)CCCCC4)n2c2ccccc12,0,5.9*,-2,12,1,13
COc1ccc(CC(=O)Nc2cc(Cl)ccc2C(=O)O)cc1,0,5.6*,0,-7,0,-7
COc1ccc(NS(=O)(=O)c2ccc(-c3ccc(S(=O)(=O)Nc4ccc(OC)cc4OC)cc3)cc2)c(OC)c1,0,-1,-9,11,/,/
COC(=O)CN(c1ccc2c(c1)OCO2)S(=O)(=O)c1c(C)[nH]c(=O)[nH]c1=O,0,5.3*,9,-6,1,2
Cn1c(C(=O)N2CCN(c3ccc(F)cc3)CC2)cc2c(=O)n3ccccc3nc21,0,5.6*,1,-1,1,8
CC(C)COC(=O)Nc1nnc(C(C)C)s1,0,13*,-74,-7,0,7
COc1ccc(CN2CCN(C(=O)c3c(OC)cccc3OC)CC2)c(OC)c1,0,2,2,12,/,/
CC(C)CNC(=O)c1ccc(NC(=O)Cc2ccccc2)cc1,1,-1,-4,24,/,/
CC(=Nc1ccn(Cc2ccccc2)n1)c1c(C)[nH]n(-c2ccc([N+](=O)[O-])cc2)c1=O,0,-5,-2,-5,/,/

# Source: PubChem BioAssay (The Scripps Research Institute Molecular Screening Center)
